Assay results from PubChem BioAssay (NCI).
About 79,000 compounds went through this panel and 15% of them were active in at least one assay; those are over-represented in the sample as a whole. Activity calls are given as the source filed them. Rule as the data show it: active = growth inhibition above about 70%; inactive = the rest. Where a SMILES comes first, the peptide text is derived from it. The star is where a group is joined. Myristoyl = CCCCCCCCCCCCCC(=O)*

Assay: NCI Yeast Anticancer Drug Screen. Data for the rad50 strain (AID 155);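 also: 0% = growth of vehicle-only cultures of the same strain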
Settings: S. cerevisiae rad50 strain growth inhibition; at 50.0 µM; hits give high values
In short: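 Vehicle-treated cultures provide the reference for the growth inhibition reported for compound-exposed, repair-deficient yeast.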

Row | SMILES | growth inhibition
1 | NS(=O)(=O)c1ccc(NC2=CC(=O)C(=O)c3ccccc32)cc1 | -6.4% (inactive)
2 | O=[N+]([O-])c1ccccc1C=NC12CC3CC(CC(C3)C1)C2 | 15% (inactive)
3 | c1ccc(SCCP(CCP(c2ccccc2)c2ccccc2)c2ccccc2)cc1 (stereo not given) | 34.9% (inactive)
4 | CC(=O)CC(=O)NCCCN1CCCCCC1 | -1.1% (inactive)
5 | CCCCCCCC(=O)OCC1OC(n2cc(F)c(=O)[nH]c2=O)C(NC(=O)OCc2ccccc2)C(O)C1O (stereo not given) | -15.1% (inactive)
6 | NNC(=O)CSc1ncnc2nc[nH]c12 | 1.3% (inactive)
7 | Cc1ccc(-c2nc(-c3nccc4ccccc34)oc2-c2ccccc2)cc1 | -6% (inactive)
8 | CCc1nnc(CC)n1N | 46.2% (inactive)
9 | O=C1CCCC2=C1CC1=C(CCCC1=O)N2c1ccc([N+](=O)[O-])cc1 | -35.8% (inactive)
10 | CC(=O)Nc1ccc(/C=N\NC(=S)Nc2ccc(F)cc2)cc1 | -13.4% (inactive)
11 | COc1cccc(-c2nsc(=O)o2)c1 | 41.5% (inactive)
12 | O=C1N=C2C=CC=CN2CC1O (stereo not given) | -0.4% (inactive)
13 | CC1(C)N=C(N)N=C(N)N1CCCCc1ccccc1 | -23.7% (inactive)
14 | CC#Cc1c(C#CC)c(OC)c2c(c1OC)C(=O)c1ccccc1C2=O | -20.9% (inactive)
15 | COc1ccc(CCN=C(N)CCl)cc1 | 11.8% (inactive)
16 | S=C(Nc1c2c(nc3ccccc13)CCCC2)Nc1c2c(nc3ccccc13)CCCC2 | -14.9% (inactive)
17 | CC1(C)CC(=O)C2(C)C(C1O)C2C1C2C(O)C(C)(C)CC(=O)C21C (stereo not given) | -11.2% (inactive)
18 | CC(=O)c1c2c(cc3c1CC1(C3)Cc3cc4c(c(C(C)=O)c3C1)CCC4)CCC2 | -21.5% (inactive)
19 | O=C1OC(=O)C2C1C1C=CC2C1(c1ccccc1)c1ccccc1 (stereo not given) | 9.05% (inactive)
20 | CCC1(C)C(=O)SC(=S)N1C (stereo not given) | 4.4% (inactive)

Row | SMILES | growth inhibition
21 | CCN(CC)c1ccc(N=C2C=C(C(=O)Nc3ccccc3)C(=O)c3ccccc32)cc1 | -10.9% (inactive)
22 | O=C(CCN1CCCC1)c1ccccc1 | -25.1% (inactive)
23 | CC(=O)C1CN(C)CCC1=O (stereo not given) | -20% (inactive)
24 | CC1=NNC(=O)C1(C)C | -16.4% (inactive)
25 | Cc1cc(C)c2c(ccc3ccccc32)n1 | -43.9% (inactive)
26 | O=C(Oc1cccc2ccccc12)c1cccnc1 | -1.45% (inactive)
27 | NS(=O)(=O)c1ccc(N=C2C(=O)Nc3ccccc32)cc1 | 1.05% (inactive)
28 | CCCCCCCCCCCCCC(=O)NCC(=O)NC(CO)C(=O)NC(CO)C(=O)NC(CCCCN)C(=O)NC(CO)C(=O)NC(CCCCN)C(=O)N1CCCC1C(=O)NC(CCCCN)C(=O)NC(CC(=O)O)C(N)=O (stereo not given) (Myristoyl-GSSKSKPKD-NH2; configuration not given here) | 7.25% (inactive)
29 | CC12CC3(Nc4ccccc4C3(C)O)OC1(C)c1ccccc1N2 (stereo not given) | 1.1% (inactive)
30 | OCC=C1CCCCCC1 | 4.9% (inactive)
31 | O=C1NCC/C1=C\c1ccccc1 | -7.2% (inactive)
32 | COc1ccc(N=NC(=S)NNc2ccc(OC)cc2Oc2ccccc2)c(Oc2ccccc2)c1 | 12.5% (inactive)
33 | C[C@@H](O)CO | 17.8% (inactive)
34 | CCOC(=O)C1/C(=C\O)C(=O)c2cc(OC)c(OC)cc2C1c1ccc(OC)c(OC)c1 (stereo not given) | -0.5% (inactive)
35 | COc1cc(OC)c(NC(=O)Nc2ccc([N+](=O)[O-])cc2OC)cc1Cl | -21.6% (inactive)
36 | Cc1cccc(CC(N)C(=O)O)c1 (stereo not given) | -5.15% (inactive)
37 | NC(N)=Nc1cccc2ccccc12 | -1.45% (inactive)
38 | O=Cc1[nH]c(=S)[nH]c(=O)c1Cc1cccc(Cl)c1 | 63.9% (inactive)
39 | C1CCN(CCC2CCNCC2)C1 | 5.5% (inactive)
40 | O=C(O)c1cccc2c1cc(Br)c1ccccc12 | 22.6% (inactive)

Assay: NCI Yeast Anticancer Drug Screen. Data for the mec2-1 strain (AID 157)
Settings: S. cerevisiae mec2-1 strain, at 50.0 µM, hits give high values
In short: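 Yeast mec2-1 mutant treated with compound. Readout: growth inhibition vs vehicle controls.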

Row | SMILES | growth inhibition
41 | NS(=O)(=O)c1ccc(NC2=CC(=O)C(=O)c3ccccc32)cc1 | -5.6% (inactive)
42 | O=[N+]([O-])c1ccccc1C=NC12CC3CC(CC(C3)C1)C2 | -9.15% (inactive)
43 | c1ccc(SCCP(CCP(c2ccccc2)c2ccccc2)c2ccccc2)cc1 (stereo not given) | 2.6% (inactive)
44 | CC(=O)CC(=O)NCCCN1CCCCCC1 | -20.1% (inactive)
45 | CCCCCCCC(=O)OCC1OC(n2cc(F)c(=O)[nH]c2=O)C(NC(=O)OCc2ccccc2)C(O)C1O (stereo not given) | -13.8% (inactive)
46 | NNC(=O)CSc1ncnc2nc[nH]c12 | 9.8% (inactive)
47 | Cc1ccc(-c2nc(-c3nccc4ccccc34)oc2-c2ccccc2)cc1 | 0.45% (inactive)
48 | CCc1nnc(CC)n1N | -7.05% (inactive)
49 | O=C1CCCC2=C1CC1=C(CCCC1=O)N2c1ccc([N+](=O)[O-])cc1 | -30.1% (inactive)
50 | CC(=O)Nc1ccc(/C=N\NC(=S)Nc2ccc(F)cc2)cc1 | -12.7% (inactive)
51 | COc1cccc(-c2nsc(=O)o2)c1 | 23.1% (inactive)
52 | O=C1N=C2C=CC=CN2CC1O (stereo not given) | -11.2% (inactive)
53 | CC1(C)N=C(N)N=C(N)N1CCCCc1ccccc1 | -41.9% (inactive)
54 | CC#Cc1c(C#CC)c(OC)c2c(c1OC)C(=O)c1ccccc1C2=O | -29.3% (inactive)
55 | COc1ccc(CCN=C(N)CCl)cc1 | 10.8% (inactive)
56 | S=C(Nc1c2c(nc3ccccc13)CCCC2)Nc1c2c(nc3ccccc13)CCCC2 | 9.55% (inactive)
57 | CC1(C)CC(=O)C2(C)C(C1O)C2C1C2C(O)C(C)(C)CC(=O)C21C (stereo not given) | 3.25% (inactive)
58 | CC(=O)c1c2c(cc3c1CC1(C3)Cc3cc4c(c(C(C)=O)c3C1)CCC4)CCC2 | -31.4% (inactive)
59 | O=C1OC(=O)C2C1C1C=CC2C1(c1ccccc1)c1ccccc1 (stereo not given) | 4.25% (inactive)
60 | CCC1(C)C(=O)SC(=S)N1C (stereo not given) | -0.2% (inactive)

Row | SMILES | growth inhibition
61 | CCN(CC)c1ccc(N=C2C=C(C(=O)Nc3ccccc3)C(=O)c3ccccc32)cc1 | -40.3% (inactive)
62 | O=C(CCN1CCCC1)c1ccccc1 | -15.1% (inactive)
63 | CC(=O)C1CN(C)CCC1=O (stereo not given) | -4.55% (inactive)
64 | CC1=NNC(=O)C1(C)C | 0.7% (inactive)
65 | Cc1cc(C)c2c(ccc3ccccc32)n1 | -21.4% (inactive)
66 | O=C(Oc1cccc2ccccc12)c1cccnc1 | -2% (inactive)
67 | NS(=O)(=O)c1ccc(N=C2C(=O)Nc3ccccc32)cc1 | -6.1% (inactive)
68 | CCCCCCCCCCCCCC(=O)NCC(=O)NC(CO)C(=O)NC(CO)C(=O)NC(CCCCN)C(=O)NC(CO)C(=O)NC(CCCCN)C(=O)N1CCCC1C(=O)NC(CCCCN)C(=O)NC(CC(=O)O)C(N)=O (stereo not given) (Myristoyl-GSSKSKPKD-NH2; configuration not given here) | -2.55% (inactive)
69 | CC12CC3(Nc4ccccc4C3(C)O)OC1(C)c1ccccc1N2 (stereo not given) | 9.35% (inactive)
70 | OCC=C1CCCCCC1 | 6.8% (inactive)
71 | O=C1NCC/C1=C\c1ccccc1 | -10.7% (inactive)
72 | COc1ccc(N=NC(=S)NNc2ccc(OC)cc2Oc2ccccc2)c(Oc2ccccc2)c1 | -0.4% (inactive)
73 | C[C@@H](O)CO | -16% (inactive)
74 | CCOC(=O)C1/C(=C\O)C(=O)c2cc(OC)c(OC)cc2C1c1ccc(OC)c(OC)c1 (stereo not given) | 0.9% (inactive)
75 | COc1cc(OC)c(NC(=O)Nc2ccc([N+](=O)[O-])cc2OC)cc1Cl | -17.6% (inactive)
76 | Cc1cccc(CC(N)C(=O)O)c1 (stereo not given) | 5.1% (inactive)
77 | NC(N)=Nc1cccc2ccccc12 | 0.85% (inactive)
78 | O=Cc1[nH]c(=S)[nH]c(=O)c1Cc1cccc(Cl)c1 | 35.2% (inactive)
79 | C1CCN(CCC2CCNCC2)C1 | -19.4% (inactive)
80 | O=C(O)c1cccc2c1cc(Br)c1ccccc12 | 23.2% (inactive)
